Measurements taken from PubChem BioAssay (NCI).
This is part of a sample that, as a whole, favours compounds with a hit. Of some 79,000 tested, about 15% had one in any assay. Values without a mark were called inactive. The source made the active and inactive calls. Rule as the data show it: active = growth inhibition above about 70%; inactive = the rest.

Experiment: NCI Yeast Anticancer Drug Screen. Data for the sgs1 mgt1 strain (AID 161);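 also: 0% = growth of cultures given vehicle only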
Conditions: S. cerevisiae sgs1 mgt1 strain, at 50.0 µM, stronger effect = higher value
Method in brief: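 Percent growth inhibition was derived by comparing compound-exposed mutant yeast with vehicle-exposed cultures. The strain carries alterations in DNA damage repair.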

Row | Structure (SMILES) | growth inhibition
1 | O=P(Oc1ccccc1)(Oc1ccccc1)C(O)c1ccccc1 (stereo unspecified) | 16.8%
2 | CNC(=O)C(Cl)Cl | 11.7%
3 | CCOC(=O)CC(Br)C(=O)CBr (stereo unspecified) | 7.15%
4 | CC(C)C1NC(C(C)C)N2C(C(C)C)N12 (stereo unspecified) | -14.3%
5 | O=[C-]C(F)(F)F.[C-]#[O+].[C-]#[O+].[C-]#[O+].[Mo].[c-]1[c-][c-][cH-][c-]1 | 0.8%
6 | COc1ccc2ccc([Se]c3ccc4ccc(OC)cc4c3)cc2c1 | -1.85%
7 | Nc1cccc2c1Cc1cc([N+](=O)[O-])ccc1-2 | 17.6%
8 | CN(C)CCNC(=O)c1ccc(N(CCCl)CCCl)c([N+](=O)[O-])c1[N+](=O)[O-] | 30.8%
9 | O=S(=O)(O)C(Br)(Br)Br | 23.6%
10 | FC(F)(F)C(OP(OC(C(F)(F)F)C(F)(F)F)OC(C(F)(F)F)C(F)(F)F)C(F)(F)F | 2.6%
11 | CCCCCCCCCCCCCCCC(=O)[O][Hg][c]1ccccc1 | 99% (active)
12 | O=[N+]([O-])c1ccc(OCc2ccc(S(=O)(=O)F)cc2Cl)c(Cl)c1 | -3.15%
13 | Oc1ccc(Nc2ncnc3nc[nH]c23)cc1CN(CCCl)CCCl | 3.95%
14 | CCOC(=O)C[S][Sn]([Cl])([Cl])[S]CC(=O)OCC | -3.65%
15 | CCCn1cc2c3c(cccc31)[C@H]1C[C@@H](C)CN(C)[C@@H]1C2 | 41%
16 | CC(C)c1cccc(C(C)C)c1NC(=O)/C(CC(=O)CC(c1ccccc1)c1c(O)c2ccccc2oc1=O)=N/O (stereo unspecified) | 19.1%
